Compound activity from PubChem.
Rows were chosen to be rich in hits. Some 3.6% of all compounds tested hit in one or more screens of this group.
HSF1 inhib = HSF1 inhibition | activity change, negative = inhibition, % at 7.5 µM (by protocol) | 0.77% of 300,000 active | NIH3T3-HGL HSE-luciferase, MG132-induced, luminescence 8 h; active compounds read low | AID 2098;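 active means more than half of replicate wells show activity change below -50%, luminescence cut by over half; inconclusive means some wells, but at most half, below -50%; inactive means no replicate well below -50%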;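 further: luciferase reports HSF-1 transcriptional activity via heat shock element; 0% = median of DMSO wells and -100% = zero luminescence signal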
EBV LMP1 NFkB = reduces LMP1-driven NF-kappaB luciferase signal | LMP1-induced NF-kappaB luciferase reporter cells, luminescence | inhibition, % at 12.5 µM | 0.69% of 350,000 active | AID 504558; in the data active means inhibition above about 41%; inconclusive means no clear call, values can overlap the other calls;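 further: 0% = neutral control wells and 100% = reference inhibitor control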
HSF-1 act = increases HSF-1 driven luciferase reporter signal; NIH3T3-HGL HSF-1 luciferase reporter, MG132, 8 h; 100% = twice DMSO control signal; activation, % at 9 µM; 1.7% of 300,000 active; AID 504408;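 active means mean replicate activation of at least 50% with a set share of replicates each reaching 50%; inconclusive means only one of those two conditions met; inactive means mean below 50% and too few replicates reaching it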;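 further: 0% = median of the neutral control wells and 100% = twice that signal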
TROY NFkB inh = blocks TROY-dependent signaling in reporter cells; Q293 LMP1-TROYcd NF-kB luciferase reporter, 4 h; inhibition, % at 10 µM; 0.98% of 360,000 active; AID 1347056;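 active means compounds whose plate-normalised and pattern-corrected inhibition of the luciferase reporter signal at the single screening dose is 50% or more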
LGR2 antag = inhibitors of bursicon-induced Drosophila LGR2 receptor cAMP signaling; HEK293 LGR2, CRE-luciferase, bursicon-stimulated, 4 h; inhibition, % at 9.99 µM; 0.35% of 380,000 active; AID 720647;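 active means drop in luminescence signal, shown as inhibition above about 50% in the replicate tests, limit read from the data, passing the limit was not always enough; inconclusive means probably only some replicates passing the limit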;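 further: agonist challenge used bursicon conditioned medium at about half maximal strength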
TWEAK-Fn14 inh = inhibitors of TWEAK-Fn14 interaction signaling | TWEAK-stimulated Fn14 reporter cells, luciferase luminescence, 8 h | 2% of 360,000 active | inhibition, % at 10 µM; in the data active means inhibition above about 50%
An asterisk follows results filed as active; ? = inconclusive; . = no result given.

SMILES	HSF1 inhib	EBV LMP1 NFkB	HSF-1 act	TROY NFkB inh	LGR2 antag	TWEAK-Fn14 inh
COc1ccc2[nH]c3c(NCc4ccco4)ncnc3c2c1	11.8	.	24.8	.	.	.
Cc1ccc2oc(C(=O)N3CCC(C(N)=O)(N4CCCCC4)CC3)c(C)c2c1	-76.5*	-13.2	-81.7	-11.1	-0.6	6.0
O=C1c2ccccc2C(=O)N1N(c1ccccc1)c1ccccc1	.	8.8	.	-7.5	1.0	23.6
OCCNc1ncnc2ccc(Br)cc12	-16.4	-3.5	-15.1	21.8	21.6	34.7
O=C(C[C@@H]1CC[C@H](NC(=O)Nc2cc(F)ccc2F)[C@@H](CO)O1)NCc1ccccn1	.	.	.	.	-6.3	.
CCn1c(NC(=O)c2ccc(C)cc2)c2ccccc2nc1=O	-0.3	79.2*	-11.3	8.4	.	4.8
Cc1cc(/C=C2/SC(=S)N(c3cccc(Cl)c3)C2=O)c(C)n1-c1cccnc1	-25.9	14.5	-32.1	8.9	.	22.1
Cc1ccc(OCC(=O)NC2=NCCS2)cc1	0.7	-12.9	3.5	-4.9	.	23.9
COC(=O)c1cc(COc2ccc3oc(C)c(C(=O)OC(C)C)c3c2)c(C)o1	-80.2*	2.2	-83.5	5.6	15.8	-60.3
C[C@H]1CCCCO[C@H](CN(C)C(=O)NC2CCCCC2)[C@@H](C)CN([C@@H](C)CO)C(=O)c2cc(NC(=O)NC3CCCCC3)ccc2O1	.	.	.	.	-0.2	.
Cc1ccc(S(=O)(=O)N2CCN(C(=O)CSc3ccc(Cl)cc3)CC2)cc1	26.2	7.9	74.5*	12.2	10.2	9.1
CN1C[C@@H](O)COC[C@@H]2O[C@@H](CC(=O)N3CCN(c4ccccc4)CC3)CC[C@H]21	.	.	.	.	-7.7	.
Cc1noc(C)c1NC(=O)N(C)C[C@H]1OCCCC[C@@H](C)Oc2ccc(NC(=O)C3CCCCC3)cc2C(=O)N([C@@H](C)CO)C[C@@H]1C	.	.	.	.	-11.4	.
O=C(OCC(=O)N1CCN(C(=O)c2ccco2)CC1)c1cccc(F)c1	.	-1.9	.	-18.0	-16.5	3.5
COC(=O)c1ccc2nc(-c3cccc(N)c3)cn2c1	-2.8	60.8*	-0.1	53.5*	85.4*	95.0*
O=C(OCc1ccccc1)c1ccc(NCc2cc(O)ccc2O)cc1	.	-35.6	.	58.1*	54.3*	107.1*
CCc1ccc(C(=O)NC(=S)Nc2ccc(N3CCOCC3)cc2)cc1	?	15.7	-56.8	52.6*	-14.3	21.6
Cc1ccc(S(=O)(=O)N2CCN(C(=O)c3c(-c4ccccc4)noc3C)CC2)cc1C	-2.0	-6.6	4.8	-8.5	-8.1	4.2
COCC(=O)N(C)C[C@H]1Oc2ncc(C#CCC3CCCC3)cc2C(=O)N([C@@H](C)CO)C[C@@H]1C	.	.	.	.	12.9	.
COc1ccc(-c2nc(C#N)c(NCc3ccc(C)cc3)o2)cc1OC	3.3	10.7	16.9	-22.7	.	-31.3
CCS(=O)(=O)N1CC2(C1)[C@@H](c1ccccc1)[C@@H](CO)N2CCC(F)(F)F	.	.	.	.	-4.7	.
COn1c(-c2ccccc2)nc2ccc(Cl)cc21	32.4	-19.0	66.2*	-73.1	.	-1.4
CCOC(=O)c1ccc(CC(=O)c2ccc(O)cc2O)o1	-38.5	50.6*	-38.1	27.7	.	14.0
COCC(=O)N(C)C[C@H]1Oc2ncc(Br)cc2C(=O)N([C@H](C)CO)C[C@@H]1C	.	.	.	.	-2.0	.
Cc1c(C(=O)Nc2nc(-c3ccccn3)cs2)oc2ccccc12	.	40.7*	.	-24.5	.	-16.0
O=c1nc(N/N=C/c2c[nH]c3ccccc23)cn[nH]1	9.7	-5.6	21.2	-36.8	-34.4	-10.4
Cc1ccc(N2C(=O)C3CC(c4ccccc4)=C4C5C=CC(C6C(=O)N(c7ccc(C)cc7C)C(=O)C56)C4C3C2=O)c(C)c1 (configuration not stated)	40.0	24.1	88.1*	5.8	.	7.6
O=S(=O)(Nc1ccncc1)c1ccc(Cl)cc1	-71.4*	-2.0	-77.4	-1.4	.	2.6
O=[N+]([O-])c1ccc2nc(-c3ccccc3)n(OCc3ccc(Cl)cc3)c2c1	17.2	-33.9	58.9*	-29.0	.	13.8
